Source: PubChem BioAssay (NCI)
About 79,000 compounds went through this panel and 15% of them were active in at least one assay; those are over-represented in the sample as a whole. No stated cut-off is given here; in the data, active means growth inhibition above about 70%; inactive means the rest. Where a SMILES comes first, the peptide text is derived from it. [ ]: non-standard residue; d: D form. The star is where a group is joined. ξ: configuration not given here. Cbz = O=C(OCc1ccccc1)*; ξNva = CCCC(N)C(=O)O

Legend:
[1] = NCI Yeast Anticancer Drug Screen. Data for the rad50 strain (AID 155);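 further: 0% = growth of vehicle-only cultures of the same strain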; conditions: S. cerevisiae rad50 strain growth inhibition; at 50.0 µM; stronger effect = higher value
Method in brief: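 Growth of the mutant yeast was measured after compound exposure and referenced to vehicle-treated cultures.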

[2] = NCI Yeast Anticancer Drug Screen. Data for the mec2-1 strain (AID 157); conditions: S. cerevisiae mec2-1 strain, at 50.0 µM, stronger effect = higher value
Method in brief: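 mec2-1 yeast strain, carrying an alteration in DNA damage repair or cell cycle control, was exposed to compounds; growth inhibition was measured relative to vehicle-treated controls.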

[3] = NCI Yeast Anticancer Drug Screen. Data for the sgs1 mgt1 strain (AID 161);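 further: 0% = growth of cultures given vehicle only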; conditions: S. cerevisiae sgs1 mgt1 strain, at 50.0 µM, stronger effect = higher value
Method in brief: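 Yeast cells carrying a defined DNA-repair defect were exposed to test compounds. Growth inhibition was measured relative to vehicle-treated controls.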

[4] = NCI Yeast Anticancer Drug Screen. Data for the cln2 rad14 strain (AID 165);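 further: 0% = growth equal to vehicle treated cultures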; conditions: S. cerevisiae cln2 rad14 strain, at 50.0 µM, stronger effect = higher value
Method in brief: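 Yeast carrying cln2 and rad14 alterations (cell cycle control and DNA damage repair) were exposed to compounds. Growth inhibition was measured against vehicle-treated controls.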

[5] = NCI Yeast Anticancer Drug Screen. Data for the bub3 strain (AID 167); conditions: S. cerevisiae bub3 mutant strain, at 50.0 µM, stronger effect = higher value
Method in brief: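 Whole-cell yeast assay. The mutant strain was incubated with compounds, and growth inhibition was determined by comparison with vehicle-treated cells.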

[6] = NCI Yeast Anticancer Drug Screen. Data for the mlh1 rad18 strain (AID 175); conditions: S. cerevisiae mlh1 rad18 strain growth inhibition; at 50.0 µM; stronger effect = higher value
Method in brief: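 Growth inhibition of the yeast strain was measured after compound exposure and expressed relative to vehicle-treated controls. The strain carries defined defects in DNA damage repair.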

Measured: growth inhibition

Cc1cc(-c2ccccc2)[nH]c1-c1nccc2ccccc12
inactive: [1] 4.1% | [2] 8% | [3] 0.8% | [4] 24% | [5] -4.5% | [6] 4.7%

c1ccc(Nc2cc(Nc3ccccc3)ncn2)cc1
inactive: [1] 4.4% | [2] -20.5% | [3] 3.8% | [4] -6.5% | [5] -2.2% | [6] 2.35%

CCCC(CCc1ccccc1)C(N)=O (stereo unspecified)
inactive: [1] 1.4% | [2] -5.7% | [3] 9.15% | [4] -7.35% | [5] 10.8% | [6] -1.9%

O=C(O)c1csc(C(=O)O)c1
inactive: [1] 8.5% | [2] -1.1% | [3] 9.05% | [4] 2.3% | [5] 12.4% | [6] 8.35%

O=C(CNc1ccccc1)c1ccc(O)c(C(=O)O)c1 (tested in a mixture with another compound)
inactive: [1] -8.5% | [2] -12.3% | [3] -11.3% | [4] -5.35% | [5] -0.7% | [6] 0.95%

Cc1ccc(CC(=S)N2CCOCC2)cc1
inactive: [1] 19.8% | [2] 24.2% | [3] 10.8% | [4] 10.9% | [5] 25.2% | [6] 16.6%

O=C(Cc1nc2ccc(C(=O)c3ccccc3)cc2[nH]c1=O)C(=O)Nc1nc2ccccc2[nH]1
inactive: [1] -23.1% | [2] 19.3% | [3] -4.05% | [4] -17.9% | [5] -4.25% | [6] 9.5%

CCCCCCCCCC/C=C/c1c(C)[nH]c2ccccc2c1=O
inactive: [1] -11.9% | [2] 8.7% | [3] -6.3% | [4] -6.5% | [5] -8.45% | [6] -11.1%

N#CNC1=C(C#N)C(c2ccccc2)CC(=O)N1 (stereo unspecified)
inactive: [1] 4.35% | [2] 25.5% | [3] 24.9% | [4] 0% | [5] -0.4% | [6] 10.2%

CC(C)(C)[Si](C)(C)Oc1cc(CO)cc2c1cc(=N)o[n+]2[O-]
inactive: [1] -27.6% | [2] -12.9% | [3] -23.2% | [4] -30.9% | [5] -1.15% | [6] -31.2%

CC1COCC(C)N1CC(OCc1ccccc1)c1ccccc1 (stereo unspecified)
inactive: [1] -5.7% | [2] -2.2% | [3] -15.4% | [4] -52.2% | [5] -7.9% | [6] -15.5%

CC(C)(C(=O)O)C(=O)O
inactive: [1] 6.9% | [2] 3.25% | [3] 0.6% | [4] 8.2% | [5] 21.4% | [6] 3.1%

COc1cc2c(c(OC)c1OC)C(=O)[C@H]1OC(=O)N[C@@H]21
inactive: [1] 8% | [2] 3.05% | [3] 5.2% | [4] 2.1% | [5] 12.9% | [6] -32%

CCOC(=O)c1cn(CC)c2cc(-n3cccc3)c(F)cc2c1=O
inactive: [1] 46.6% | [2] 27.6% | [3] 48.1% | [4] 39.5% | [5] 27% | [6] 49.9%

c1ccc(CNC2CC3CCC2C3)cc1 (stereo unspecified)
inactive: [1] -17.6% | [2] -5.5% | [3] -10.8% | [4] -5.15% | [5] -16.4% | [6] -1.3%

O=C(CCN1CCCC1)c1ccccc1
inactive: [1] -25.1% | [2] -15.1% | [3] -11.4% | [4] 5.45% | [5] -10.6% | [6] -11.1%

Nc1nc(Cl)c2ncn(C3OC(CO)C(O)C3O)c2n1 (stereo unspecified)
inactive: [1] -8.1% | [2] -3.65% | [3] -1.9% | [4] -34.5% | [5] -5.2% | [6] 1.4%

NC(=NC1CCCCC1)c1ccc(C(=O)OCC2CCCCC2)cc1
inactive: [1] 39.2% | [2] 12.6% | [3] 45.5% | [4] 19.9% | [5] 21.8% | [6] 26.4%

CCCC(NC(=O)OCc1ccccc1)C(=O)NCC(=O)O (stereo unspecified) (Cbz-[ξNva]-Gly-OH)
inactive: [1] 24.6% | [2] 7.2% | [3] 6.05% | [4] 23.4% | [5] 8.7% | [6] 8.55%

O=C1c2ccccc2C(=O)N1Br
inactive: [1] 0.15% | [2] -19.5% | [3] 6.5% | [4] 10.8% | [5] 3.6% | [6] 18.9%

c1ccc(CN2CCCNCC2)cc1
inactive: [1] 9.55% | [2] -1.4% | [3] -0.25% | [4] -11.8% | [5] 4.7% | [6] -0.05%
